# Reference: PubChem BioAssay (NCATS)
# Records with an inconclusive call do not appear. Entries that show only a call come without a potency. The source made the active and inactive calls. Unless noted, the call rests on the fitted dose curve; in most records, active means well fitted curve in the direction sought with a large enough effect; inconclusive means small, poorly fitted or top-dose-only effect, or another doubt; inactive means no such curve, though single readings can be large; an effect the other way counts as inactive or inconclusive.
# Legend:
# [1] = Cytotoxicity counterscreen for NFkB agonists and antagonists (AID 624476);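 further: cells exposed to compound for 48 hours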; further: potency means the concentration at half of the fitted maximal effect
# [2] = qHTS Assay for Identification of Small Molecule Agonists for NFkB Signaling Pathway. (AID 624478)
# Method in brief: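 NFkB-bla ME-180 cells (beta-lactamase reporter under NFkB response element) were plated overnight, treated with compound plus TNF alpha at 10 pM final (its EC50) for 5 hrs at 37 C, then loaded with LiveBLAzer substrate for 2 hrs.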
# [3] = Cell Proliferation Assay against the TMD8 Cell Line (AID 651645); conditions: TMD8 DLBCL cell line proliferation/viability; at 46.1 µM (top of the series);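 further: cells exposed to compound for 48 h before reading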
# Method in brief: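 500 TMD8 cells/well, RPMI + Glutamax, no phenol red, 5% FBS; cpd added immediately; 48 h, 37C, 5% CO2; CellTiter-Glo, luminescence. Controls: DMSO = 100%, bortezomib 9.2 uM final = 0%.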
# [4] = Cell Proliferation Assay against the HBL1 Cell Line (AID 651646); conditions: HBL1 DLBCL cells; at 46.1 µM (top of the series);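 further: cells exposed to compound for 48 h before reading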
# Method in brief: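 500 log-phase HBL1 cells per well in phenol red-free RPMI with 5% FBS were treated with compounds for 48 h at 37 °C, 5% CO2. Viability was read by CellTiter-Glo luminescence, normalized to DMSO (100%) and 9.2 uM bortezomib final (0%).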
# [5] = Cell Proliferation Assay against the TMD8 Cell Line (Caspase readout at 8 hrs) (AID 651713)
# Method in brief: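 TMD8 cells (500/well) in phenol red-free RPMI with 5% FBS were treated with compounds for 8 h at 37C, 5% CO2. Caspase-Glo 3/7 luminescence was read after 15 min at room temperature and normalised to DMSO (0%) and 9.2 uM bortezomib (100%).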
# [6] = S16 Schwann cell PMP22 intronic element firefly luciferase assay (AID 624032); further: nearly all actives have a fitted effect of over 30% in size
# Method in brief: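 Rat S16 Schwann cells stably carrying a PMP22 intronic element-driven Fluc reporter were seeded overnight, then exposed to compounds for 24 h at 37 °C. Luminescence was normalized to PTC124 (positive control) and DMSO (0% activity).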
# [7] = target: Glutaminase kidney isoform, mitochondrial (Homo sapiens) (UniProt O94925); assay: qHTS for Inhibitors of Glutaminase (GLS): LOPAC Validation (AID 624146);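 further: glutamate product detected by oxidase and peroxidase coupled Amplex red fluorescence gain; nearly all actives have a fitted effect of over 60% in size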
# Chain of Glutaminase kidney isoform, mitochondrial (Homo sapiens) (O94925 whole entry, looked up, canonical isoform): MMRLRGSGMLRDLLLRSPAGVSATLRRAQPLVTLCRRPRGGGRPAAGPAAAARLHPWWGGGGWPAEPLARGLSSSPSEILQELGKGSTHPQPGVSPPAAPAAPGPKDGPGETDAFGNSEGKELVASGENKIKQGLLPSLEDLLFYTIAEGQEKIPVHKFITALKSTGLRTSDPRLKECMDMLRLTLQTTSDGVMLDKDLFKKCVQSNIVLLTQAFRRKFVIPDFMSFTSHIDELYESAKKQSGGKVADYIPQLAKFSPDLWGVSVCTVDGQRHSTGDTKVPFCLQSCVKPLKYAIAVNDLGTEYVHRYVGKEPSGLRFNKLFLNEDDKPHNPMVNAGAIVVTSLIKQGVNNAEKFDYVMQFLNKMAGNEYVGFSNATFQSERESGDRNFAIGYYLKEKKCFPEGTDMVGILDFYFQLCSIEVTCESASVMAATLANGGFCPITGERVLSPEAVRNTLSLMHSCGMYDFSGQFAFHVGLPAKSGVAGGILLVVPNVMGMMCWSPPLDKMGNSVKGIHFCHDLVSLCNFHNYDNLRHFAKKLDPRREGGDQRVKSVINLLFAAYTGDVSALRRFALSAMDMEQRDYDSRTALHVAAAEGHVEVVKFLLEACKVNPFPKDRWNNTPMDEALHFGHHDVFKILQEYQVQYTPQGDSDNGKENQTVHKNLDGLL
# Method in brief: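 Human kidney-isoform GLS in 45 mM KH2PO4 pH 8.2, 0.02% Tween-20, with compound, started with 1mM L-Glutamine (added stock). Glutamate oxidase/HRP/Amplex red coupled fluorescence read at start and after 30 min at RT.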
# [8] = qHTS of Trypanosoma Brucei Inhibitors: LOPAC Validation (AID 624147)
# Method in brief: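 Screened from lowest to highest concentration, compounds were pinned into TbPYK/substrate mixtures, and ADP (130 uM final) was added. Plates sat at room temperature for 45 min prior to Kinase-Glo Plus detection by luminescence.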
# [9] = target: Glucagon-like peptide 1 receptor (Homo sapiens) (UniProt P43220); assay: qHTS of GLP-1 Receptor Agonists: LOPAC Validation (AID 624148);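 further: higher luminescence signal means agonism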
# Chain of Glucagon-like peptide 1 receptor (Homo sapiens) (P43220 whole entry, looked up): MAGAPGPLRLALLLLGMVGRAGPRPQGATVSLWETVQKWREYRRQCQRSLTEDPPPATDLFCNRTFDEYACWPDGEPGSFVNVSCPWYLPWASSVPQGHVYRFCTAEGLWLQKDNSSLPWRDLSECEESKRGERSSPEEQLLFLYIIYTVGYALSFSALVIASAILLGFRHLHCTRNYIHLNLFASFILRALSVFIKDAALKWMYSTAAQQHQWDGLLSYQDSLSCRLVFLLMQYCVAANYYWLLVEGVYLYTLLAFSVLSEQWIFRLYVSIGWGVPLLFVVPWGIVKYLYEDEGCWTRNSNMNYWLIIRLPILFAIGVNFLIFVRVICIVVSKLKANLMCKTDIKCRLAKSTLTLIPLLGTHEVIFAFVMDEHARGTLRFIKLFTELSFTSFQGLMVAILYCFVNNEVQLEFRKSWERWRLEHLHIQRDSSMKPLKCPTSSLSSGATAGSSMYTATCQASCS
# Method in brief: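 HEK293 cells stably co-expressing a cAMP-responsive luciferase reporter and a hypersensitive GLP-1R were plated 12 h at 37 °C and exposed to compounds for 4-6 hr at 37 °C, 5% CO2. Luminescence was read 12 min after adding detection reagent.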
# [10] = qHTS of Nrf2 Activators: LOPAC Validation (AID 624149)
# Method in brief: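 AREc32 cells carrying an ARE-driven firefly luciferase were grown overnight in OPTI-MEM with 5% FBS, then exposed to compounds for 24 hr at 37 deg C. Luciferase signal was read after 30 min with Steady-Glo at RT.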
# [11] = HTS Assay for Allosteric Antagonists of the Human D2 Dopamine Receptor: Hit Validation in HTRF (AID 624455);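 further: stable D1 dopamine receptor cell line scored for blocking the D1 response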
# Method in brief: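 Hits were examined in an HTRF assay using cells stably expressing the D1 dopamine receptor, scoring inhibition of the D1-mediated response. The preceding primary screen tracked calcium flux after an EC80 dopamine addition in force-coupled, inducible Hek293 Trex D2 cells.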
# [12] = qHTS Assay for Identification of Small Molecule Antagonists for NFkB Signaling Pathway. (AID 624479; calls by dose curve;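 further: pathway stimulated with TNF alpha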; further: potency means the concentration at half of the fitted maximal effect)
compound,measurement,setting,value
CCCCC/C=C\C/C=C\C/C=C\C/C=C\CCCC(=O)NC1CC1,Potency,[1],inactive
same,outcome,[2],inactive
same,viability (% of control),[3],86.9%
same,"viability, percent of control",[4],109%
same,Potency,[5],inactive
CNCCC(Oc1ccc(C(F)(F)F)cc1)c1ccccc1 (stereo not given),Potency,[6],inactive
CC(O)(CS(=O)(=O)c1ccc(F)cc1)C(=O)Nc1ccc(C#N)c(C(F)(F)F)c1 (stereo not given),Potency,[7],inactive
same,outcome,[8],inactive
same,outcome,[9],inactive
same,outcome,[10],inactive
same,Potency,[11],inactive
same,Potency,[1],inactive
same,outcome,[2],inactive
same,Potency,[12],inactive
same,viability (% of control),[3],109%
same,"viability, percent of control",[4],95.3%
same,Potency,[5],inactive
CNC(=O)N1N=C(c2ccc(N)cc2)c2cc3c(cc2CC1C)OCO3 (stereo not given),Potency,[1],inactive
same,outcome,[2],inactive
same,Potency,[12],inactive
same,viability (% of control),[3],5.8%
same,"viability, percent of control",[4],20%
same,Potency,[5],inactive
C[C@@H]1[C@@H](CC(C[C@H]2O[C@@H]3O[C@]4(C)CC[C@@H]5[C@H](C)CC[C@@H]([C@H]2C)[C@@]35OO4)C[S+](=O)([O-])c2ccc(COC(=O)N(C)C)cc2)O[C@@H]2O[C@]3(C)CC[C@H]4[C@H](C)CC[C@@H]1[C@@]24OO3 (stereo not given in full),Potency,[1],inactive
same,outcome,[2],inactive
same,viability (% of control),[3],5.05%
same,"viability, percent of control",[4],39.8%
same,Potency,[5],inactive
Cc1cc2c(C(C)C)c(O)c(O)c(C=O)c2c(O)c1-c1c(C)cc2c(C(C)C)c(O)c(O)c(C=O)c2c1O,Potency,[1],4.69 µM (active)
same,Potency,[12],5.95 µM (active)
CC1=C2C[C@@H]3[C@@H](CC=C4C[C@@H](O)CC[C@@]43C)[C@@H]2CC[C@]12O[C@H]1C[C@H](C)CN[C@H]1[C@H]2C,Potency,[1],inactive
same,outcome,[2],inactive
same,viability (% of control),[3],62.9%
same,"viability, percent of control",[4],69.1%
COC1(CS(=O)c2ccccc2)CCN(CCc2c[nH]c3ccc(F)cc23)CC1 (stereo not given),Potency,[1],inactive
same,outcome,[2],inactive
same,Potency,[12],inactive
same,viability (% of control),[3],79.9%
same,"viability, percent of control",[4],108%
same,Potency,[5],inactive
